# Experimental data as given in the supplement of paper PMC11732987, “Enantioselective OTUD7B fragment discovery through chemoproteomics screening and high-throughput optimisation” (Communications Chemistry, 2025).
# A number with no mark means an inactive call.
# Assays:
# Assay in all cases: log2 ratio of Biotin-Ahx-Ub-VS probe labelling (fragment/DMSO); higher = less target engagement (more negative = stronger competition), active = hit call of the paper (q ≤ 0.05, log2 ratio ≤ -1)
# Conditions in all cases: compound concentration: 200 uM; treatment time: 3 h
# OTUD6B = target: T1, OTUD6B (UniProt Q8N6M0)
# T1 sequence (whole entry): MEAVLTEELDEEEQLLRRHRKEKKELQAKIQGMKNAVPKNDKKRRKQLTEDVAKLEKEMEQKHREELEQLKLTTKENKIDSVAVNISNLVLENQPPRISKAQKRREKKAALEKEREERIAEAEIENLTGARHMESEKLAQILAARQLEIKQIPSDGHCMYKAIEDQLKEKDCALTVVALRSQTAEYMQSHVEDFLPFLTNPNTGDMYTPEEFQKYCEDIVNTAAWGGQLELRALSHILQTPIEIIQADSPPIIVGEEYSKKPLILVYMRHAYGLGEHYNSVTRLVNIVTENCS
# How it was run: (§1)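 HEK293T lysate in Tris/CHAPS/IGEPAL buffer with protease inhibitors (495 µg per sample) was given fragment at 200 µM or vehicle for 3 h, in triplicate. It then received Biotin-Ahx-Ub-VS at 0.5 µM final for 1 h. Labelled DUBs were NeutrAvidin-enriched, digested with LysC and trypsin, and run by diaPASEF LC-MS/MS. Values are average log2 fragment/vehicle ratios by unpaired t-test on global-median-normalised Spectronaut quantities of proteins with ≥2 unique peptides.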
# OTUD7B = target: T2, OTUD7B (UniProt Q6GQQ9)
# T2 sequence (whole entry): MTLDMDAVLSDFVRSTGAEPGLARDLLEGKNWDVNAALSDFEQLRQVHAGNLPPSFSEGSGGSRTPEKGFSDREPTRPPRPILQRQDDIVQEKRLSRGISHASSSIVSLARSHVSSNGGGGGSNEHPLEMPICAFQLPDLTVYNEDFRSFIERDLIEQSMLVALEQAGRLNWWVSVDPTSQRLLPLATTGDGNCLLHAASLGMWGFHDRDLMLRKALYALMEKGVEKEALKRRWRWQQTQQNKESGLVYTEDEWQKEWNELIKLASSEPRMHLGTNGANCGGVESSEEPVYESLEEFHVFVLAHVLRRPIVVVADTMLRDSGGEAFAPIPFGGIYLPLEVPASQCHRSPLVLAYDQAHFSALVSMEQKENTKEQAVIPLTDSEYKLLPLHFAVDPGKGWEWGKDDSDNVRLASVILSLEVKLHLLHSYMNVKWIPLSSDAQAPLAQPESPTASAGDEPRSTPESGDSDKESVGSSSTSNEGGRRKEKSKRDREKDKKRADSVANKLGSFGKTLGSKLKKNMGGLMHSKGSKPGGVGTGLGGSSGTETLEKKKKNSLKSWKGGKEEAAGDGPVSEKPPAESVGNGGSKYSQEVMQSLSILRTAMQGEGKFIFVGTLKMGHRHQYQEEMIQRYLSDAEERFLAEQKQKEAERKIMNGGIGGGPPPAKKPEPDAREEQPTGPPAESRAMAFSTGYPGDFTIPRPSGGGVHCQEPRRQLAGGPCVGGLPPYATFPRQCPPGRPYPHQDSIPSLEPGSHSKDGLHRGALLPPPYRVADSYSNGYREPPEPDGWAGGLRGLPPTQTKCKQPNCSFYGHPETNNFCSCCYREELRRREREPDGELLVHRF
# How it was run: as §1
# PRPF8 = PRPF8 (UniProt Q6P2Q9)
# How it was run: as §1
# PSMD7 = target: T3, PSMD7 (UniProt P51665)
# T3 sequence (whole entry): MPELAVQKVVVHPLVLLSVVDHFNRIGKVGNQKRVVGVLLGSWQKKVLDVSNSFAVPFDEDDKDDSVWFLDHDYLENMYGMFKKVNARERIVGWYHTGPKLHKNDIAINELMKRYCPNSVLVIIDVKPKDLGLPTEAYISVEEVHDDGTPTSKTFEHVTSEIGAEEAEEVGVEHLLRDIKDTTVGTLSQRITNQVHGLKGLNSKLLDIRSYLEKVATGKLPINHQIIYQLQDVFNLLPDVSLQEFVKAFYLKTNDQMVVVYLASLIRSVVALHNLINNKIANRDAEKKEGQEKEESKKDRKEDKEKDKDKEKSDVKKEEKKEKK
# How it was run: as §1
# UCHL1 = UCHL1 (UniProt P09936)
# UCHL1, sequence (P09936 whole entry, looked up): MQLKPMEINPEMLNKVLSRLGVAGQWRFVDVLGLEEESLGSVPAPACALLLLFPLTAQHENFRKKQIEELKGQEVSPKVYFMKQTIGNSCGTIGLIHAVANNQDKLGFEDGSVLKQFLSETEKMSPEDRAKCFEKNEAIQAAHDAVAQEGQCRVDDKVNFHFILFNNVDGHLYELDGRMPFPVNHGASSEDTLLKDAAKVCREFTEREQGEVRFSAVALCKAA
# How it was run: as §1
# UCHL3 = target: T4, UCHL3 (UniProt P15374)
# T4 sequence (whole entry): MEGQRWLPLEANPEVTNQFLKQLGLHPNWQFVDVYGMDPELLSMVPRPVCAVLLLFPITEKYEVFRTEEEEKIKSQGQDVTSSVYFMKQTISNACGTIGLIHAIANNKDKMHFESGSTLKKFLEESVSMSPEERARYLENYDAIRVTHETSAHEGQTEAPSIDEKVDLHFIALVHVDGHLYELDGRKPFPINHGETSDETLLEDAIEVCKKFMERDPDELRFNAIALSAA
# How it was run: as §1
# UCHL5 = target: T5, UCHL5 (UniProt Q9Y5K5)
# T5 sequence (whole entry): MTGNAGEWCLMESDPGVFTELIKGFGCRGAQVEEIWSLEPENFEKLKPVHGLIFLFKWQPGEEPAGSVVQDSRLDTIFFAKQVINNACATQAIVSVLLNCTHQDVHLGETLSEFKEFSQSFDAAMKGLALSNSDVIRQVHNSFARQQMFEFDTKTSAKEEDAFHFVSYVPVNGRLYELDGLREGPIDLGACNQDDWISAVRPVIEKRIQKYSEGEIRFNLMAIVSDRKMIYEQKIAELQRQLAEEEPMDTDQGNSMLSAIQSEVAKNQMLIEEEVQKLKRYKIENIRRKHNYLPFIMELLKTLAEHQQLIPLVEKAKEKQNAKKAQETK
# How it was run: as §1
# USP10 = USP10 (UniProt Q14694)
# USP10, sequence (Q14694 whole entry): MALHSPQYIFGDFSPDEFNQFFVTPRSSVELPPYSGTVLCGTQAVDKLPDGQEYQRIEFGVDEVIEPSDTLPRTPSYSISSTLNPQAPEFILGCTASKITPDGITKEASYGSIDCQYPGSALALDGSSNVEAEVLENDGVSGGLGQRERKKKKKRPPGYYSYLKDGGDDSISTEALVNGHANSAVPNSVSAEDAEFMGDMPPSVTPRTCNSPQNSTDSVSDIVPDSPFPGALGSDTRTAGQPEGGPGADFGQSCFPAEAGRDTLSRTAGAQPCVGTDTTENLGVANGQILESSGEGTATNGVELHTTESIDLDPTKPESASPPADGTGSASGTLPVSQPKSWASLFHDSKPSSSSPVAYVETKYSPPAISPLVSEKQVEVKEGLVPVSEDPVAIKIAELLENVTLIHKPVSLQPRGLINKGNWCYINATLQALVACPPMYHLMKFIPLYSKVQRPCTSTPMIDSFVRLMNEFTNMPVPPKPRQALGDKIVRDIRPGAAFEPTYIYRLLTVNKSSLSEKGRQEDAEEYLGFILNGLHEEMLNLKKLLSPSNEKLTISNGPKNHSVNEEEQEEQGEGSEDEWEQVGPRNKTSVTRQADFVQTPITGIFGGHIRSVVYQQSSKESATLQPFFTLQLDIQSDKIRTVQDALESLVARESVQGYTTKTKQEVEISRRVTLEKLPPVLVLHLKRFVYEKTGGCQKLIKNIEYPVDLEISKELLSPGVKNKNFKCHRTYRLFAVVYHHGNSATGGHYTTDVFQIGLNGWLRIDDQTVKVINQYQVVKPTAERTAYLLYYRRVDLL
# How it was run: as §1
# USP15 = target: T6, USP15 (UniProt Q9Y4E8)
# T6 sequence (whole entry): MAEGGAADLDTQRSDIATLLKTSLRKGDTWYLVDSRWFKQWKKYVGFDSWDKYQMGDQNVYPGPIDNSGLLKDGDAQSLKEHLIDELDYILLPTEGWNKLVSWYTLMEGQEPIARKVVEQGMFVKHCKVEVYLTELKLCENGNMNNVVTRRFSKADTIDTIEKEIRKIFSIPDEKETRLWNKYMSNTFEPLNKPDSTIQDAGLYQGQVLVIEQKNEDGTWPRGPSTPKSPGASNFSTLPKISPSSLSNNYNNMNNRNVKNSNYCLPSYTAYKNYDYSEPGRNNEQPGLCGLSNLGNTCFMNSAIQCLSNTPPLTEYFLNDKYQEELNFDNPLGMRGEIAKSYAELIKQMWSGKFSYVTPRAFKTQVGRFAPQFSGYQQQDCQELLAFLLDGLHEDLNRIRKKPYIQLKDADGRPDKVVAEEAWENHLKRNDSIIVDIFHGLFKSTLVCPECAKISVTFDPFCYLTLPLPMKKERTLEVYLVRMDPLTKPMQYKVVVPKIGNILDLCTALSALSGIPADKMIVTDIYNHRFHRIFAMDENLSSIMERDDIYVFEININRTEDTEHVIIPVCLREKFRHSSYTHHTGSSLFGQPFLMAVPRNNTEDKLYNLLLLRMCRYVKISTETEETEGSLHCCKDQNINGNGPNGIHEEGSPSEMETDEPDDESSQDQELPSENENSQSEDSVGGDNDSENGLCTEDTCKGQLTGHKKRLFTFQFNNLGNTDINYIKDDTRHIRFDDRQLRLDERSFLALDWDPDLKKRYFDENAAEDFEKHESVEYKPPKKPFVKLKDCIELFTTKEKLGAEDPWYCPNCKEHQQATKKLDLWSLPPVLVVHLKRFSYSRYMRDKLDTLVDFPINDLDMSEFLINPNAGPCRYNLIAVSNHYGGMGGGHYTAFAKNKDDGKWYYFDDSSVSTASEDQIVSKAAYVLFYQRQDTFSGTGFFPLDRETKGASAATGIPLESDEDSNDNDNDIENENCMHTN
# How it was run: as §1
# USP16 = USP16 (UniProt Q9Y5T5)
# USP16, sequence (Q9Y5T5 whole entry, looked up): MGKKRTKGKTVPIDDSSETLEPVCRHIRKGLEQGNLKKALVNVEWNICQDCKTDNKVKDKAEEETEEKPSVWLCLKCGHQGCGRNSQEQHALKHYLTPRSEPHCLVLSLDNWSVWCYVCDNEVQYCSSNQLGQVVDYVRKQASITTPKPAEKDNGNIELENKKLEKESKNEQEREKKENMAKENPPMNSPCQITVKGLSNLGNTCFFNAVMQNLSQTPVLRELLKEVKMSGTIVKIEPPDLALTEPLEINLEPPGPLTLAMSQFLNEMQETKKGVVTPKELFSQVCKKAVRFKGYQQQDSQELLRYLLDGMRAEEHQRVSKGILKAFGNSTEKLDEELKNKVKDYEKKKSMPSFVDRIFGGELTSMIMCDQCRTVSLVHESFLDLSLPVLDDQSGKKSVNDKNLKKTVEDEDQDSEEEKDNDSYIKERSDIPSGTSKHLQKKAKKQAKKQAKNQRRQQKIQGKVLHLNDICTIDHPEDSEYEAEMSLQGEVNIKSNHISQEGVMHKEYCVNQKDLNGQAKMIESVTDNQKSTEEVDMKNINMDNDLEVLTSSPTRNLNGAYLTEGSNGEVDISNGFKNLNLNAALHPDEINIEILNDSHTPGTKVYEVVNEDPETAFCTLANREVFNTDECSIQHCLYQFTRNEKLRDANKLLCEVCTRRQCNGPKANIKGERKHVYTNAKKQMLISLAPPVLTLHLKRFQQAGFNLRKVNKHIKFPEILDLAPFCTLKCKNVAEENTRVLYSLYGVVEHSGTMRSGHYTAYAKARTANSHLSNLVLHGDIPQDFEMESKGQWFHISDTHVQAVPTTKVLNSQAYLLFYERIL
# How it was run: as §1
compound,measurement,setting,value
CN(CCc1ncc(Br)cn1)C(=O)CCl.Cl,log2 ratio of Biotin-Ahx-Ub-VS probe labelling,OTUD6B,-0.311
same,log2 ratio of Biotin-Ahx-Ub-VS probe labelling,OTUD7B,-1.39 (active)
same,log2 ratio of Biotin-Ahx-Ub-VS probe labelling,PRPF8,-0.0479
same,log2 ratio of Biotin-Ahx-Ub-VS probe labelling,PSMD7,-0.205
same,log2 ratio of Biotin-Ahx-Ub-VS probe labelling,UCHL1,-1.55 (active)
same,log2 ratio of Biotin-Ahx-Ub-VS probe labelling,UCHL3,0.504
same,log2 ratio of Biotin-Ahx-Ub-VS probe labelling,UCHL5,-0.318
same,log2 ratio of Biotin-Ahx-Ub-VS probe labelling,USP10,-0.276
same,log2 ratio of Biotin-Ahx-Ub-VS probe labelling,USP15,-0.463
same,log2 ratio of Biotin-Ahx-Ub-VS probe labelling,USP16,-0.32
